TDP1 cell noCPT = qHTS for Inhibitors of human tyrosyl-DNA phosphodiesterase 1 (TDP1): qHTS in cells in absence of CPT; Potency, µM (top dose mostly 46.2 µM), for inactives: at the highest dose activity change, negative = growth inhibition, actives largely listed as inhibitors; actives 15% (n = 420,000); DT40 Tdp1-/- hTDP1 cells, no CPT, ATP luminescence, 48 h; note: potency is the fitted concentration of half-maximal effect; nearly all actives have a fitted effect of over 55% in size
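Camptothecin absent (DMSO only). Human TDP1-complemented DT40 knockout cells, 400 cells/well, 37 °C for minimum 48 hr; ATP measured via CellTiter-Glo, 30 min dark incubation, luminescence.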
IL-1B inflam inh = inhibitors of inflammasome signaling (IL-1 beta secretion); activity change, % at 57.5 µM; THP-1 LPS/ATP IL-1B secretion, AlphaLISA, 16 h; hits give low values; actives 4.7% (n = 360,000); in the data active = activity change below about -50%; inconclusive = mostly about -30% to -49%
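Secreted IL-1B measured by AlphaLISA bead assay after 16 h compound exposure of THP-1 cells; compounds (final up to 57.5 uM) added 1 h before LPS (250 ng/mL) and ATP (1.25 mM) stimulation; lower signal means less secretion.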
DT40 TDP1 CPT = DT40-hTDP1 cell growth loss with CPT; AID 686979; Potency, µM (top dose mostly 46.2 µM), for inactives: at the top dose activity change, negative = growth inhibition, actives largely listed as inhibitors; actives 12% (n = 420,000); chicken DT40 Tdp1-/-;hTDP1 cells + 20 nM CPT, ATP luminescence, 48 h; note: potency is the fitted concentration of half-maximal effect; nearly all actives have a fitted effect of over 55% in size
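Chicken DT40 Tdp1-/- cells stably complemented with human TDP1 were seeded at 400 cells/well in medium containing 20 nM camptothecin, exposed to pin-transferred compounds, and grown at 37 °C for at least 48 hr. Viability was read as ATP luminescence.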
ELG1 DNA repair = ELG1-dependent DNA repair inhibition; Potency, µM (titrated, usually from 46.1 µM), for inactives: top-dose activity change, negative = inhibition, actives largely listed as inhibitors; actives 2.3% (n = 330,000); AID 504467; HEK293T ELG1-luciferase reporter, luminescence, 16 h; DNA damage induced by 5-fluorouridine; note: potency is the fitted concentration of half-maximal effect; nearly all actives have a fitted effect of over 55% in size
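Cells (2,000 per well) received 5-fluorouridine plus test compound or DMSO and were incubated 16 hr at 37 °C, 5% CO2. Luciferase activity was read by luminescence 30 min after ONE-Glo addition; signal suppression marked inhibition of damage-induced ELG1 function.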
HT1080 IDH1KD tx = HT-1080 IDH1 knockdown cell toxicity (counter line) | actives 2% (n = 360,000) | HT-1080 IDH1 knockdown viability, ATP luminescence, 48 h | Potency, µM (highest dose often 46.1 µM), inactives show at the top dose activity, negative = toxicity, hits mostly cytotoxic | AID 686971;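 note: potency is the fitted concentration of half-maximal effect; 0% = DMSO wells and -100% = cell-free medium wells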
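Cytotoxicity counter-line: IDH1KD HT-1080, 48 h, CellTiter-Glo. Curves classed by r2, magnitude and activity.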
HT1080NT lethal = kills 2HG-producing HT-1080-NT fibrosarcoma cells; HT-1080-NT fibrosarcoma viability, CellTiter-Glo ATP luminescence, 48 h; Potency, µM (highest dose often 46.1 µM), inactives show at the highest dose activity, negative = less viability, most hits filed as cytotoxic; actives 1.6% (n = 360,000); AID 686970;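 note: NT is the 2HG producing partner of a matched IDH1 knockdown line; potency is the fitted concentration of half-maximal effect; 0% = DMSO-treated cells and -100% = media-only wells without cells; nearly all actives have a fitted effect of over 55% in size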
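Fibrosarcoma NT cells, 750 per well in 5% FBS RPMI, were exposed to compound for 48 hours. Viability: CellTiter-Glo luminescence.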
Starred values were filed as active, the others as inactive. An excerpt weighted towards active compounds, which were near 19% of everything screened. Unless noted, calls come from the whole dose curve; as a rule, active = well fitted curve in the direction sought with a large enough effect; inconclusive = small, poorly fitted or top-dose-only effect, or another doubt; inactive = no such curve, though single readings can be large; an effect the other way counts as inactive or inconclusive. Unless noted, % is set by controls: 0 for no effect and ±100 for the full control effect.

Cc1ccc(N2C(=O)CC(Sc3ncn[nH]3)C2=O)cc1C (stereo not given) was read as TDP1 cell noCPT 5.2µM*, IL-1B inflam inh -6, DT40 TDP1 CPT 4.6µM*, ELG1 DNA repair -7%, HT1080 IDH1KD tx 0% and HT1080NT lethal -2%.
Screening Cc1ccc(Nc2cc(C)nc(-c3ccccc3)n2)cc1 returned TDP1 cell noCPT -25%, IL-1B inflam inh -98*, DT40 TDP1 CPT inconclusive, ELG1 DNA repair inconclusive, HT1080 IDH1KD tx -8% and HT1080NT lethal -8%.
`COc1ccc(C(CNC(=O)Cc2ccccc2F)N2CCCCC2)cc1` (stereo not given) gave TDP1 cell noCPT -7%, IL-1B inflam inh 6, DT40 TDP1 CPT 6%, ELG1 DNA repair inconclusive, HT1080 IDH1KD tx -1% and HT1080NT lethal 6%.
CS(=O)(=O)Nc1ccc(C2=NN(C(=O)c3ccco3)C(c3ccc(F)cc3)C2)cc1 (stereo not given) was read as TDP1 cell noCPT 16µM*, IL-1B inflam inh -79*, DT40 TDP1 CPT -30%, ELG1 DNA repair inconclusive, HT1080 IDH1KD tx -30% and HT1080NT lethal -22%.
`O=C(/C=C/c1ccco1)NCC1(c2ccccc2)CCCC1` gave TDP1 cell noCPT inconclusive, IL-1B inflam inh -4, DT40 TDP1 CPT 12µM*, ELG1 DNA repair -13%, HT1080 IDH1KD tx 5% and HT1080NT lethal 15%.
For Fc1cccc(-c2cc3nc4c(c(N5CCOCC5)n3n2)CCCC4)c1 the results were TDP1 cell noCPT inconclusive, IL-1B inflam inh -3, DT40 TDP1 CPT 18µM*, ELG1 DNA repair inconclusive, HT1080 IDH1KD tx 10% and HT1080NT lethal 2%.
Screening Cc1cc(N2CCCCC2)nc2ccc(NC(=O)c3cccc(Cl)c3)cc12 returned TDP1 cell noCPT 21µM* and DT40 TDP1 CPT 23µM*.
For O=c1ccn(CCCBr)c(=O)[nH]1 the results were TDP1 cell noCPT -2%, IL-1B inflam inh 6, DT40 TDP1 CPT -13%, ELG1 DNA repair 2%, HT1080 IDH1KD tx 14% and HT1080NT lethal 10%.
COc1cccc(NC(=O)CCC2CCN(C(=O)Cc3cccc(F)c3)CC2)c1 was read as TDP1 cell noCPT 15µM*, IL-1B inflam inh 2, DT40 TDP1 CPT inconclusive, ELG1 DNA repair -3%, HT1080 IDH1KD tx -19% and HT1080NT lethal -11%.
CN(C(=O)c1cc(S(=O)(=O)N2CCOCC2)cs1)c1ccccc1 was read as TDP1 cell noCPT -7%, IL-1B inflam inh -3, DT40 TDP1 CPT -2%, ELG1 DNA repair 4%, HT1080 IDH1KD tx 4% and HT1080NT lethal 3%.
For COc1ccc(OCC(O)CN(CCO)CC(O)Cn2ccc3ccccc32)cc1 (stereo not given) the results were TDP1 cell noCPT inconclusive, IL-1B inflam inh 0, DT40 TDP1 CPT -17%, ELG1 DNA repair -8%, HT1080 IDH1KD tx -8% and HT1080NT lethal -3%.
`CC(=O)c1cn(CC(=O)Nc2ccccc2)c2ccccc12` gave TDP1 cell noCPT 13µM*, IL-1B inflam inh 21, DT40 TDP1 CPT 15µM*, ELG1 DNA repair -3%, HT1080 IDH1KD tx -14% and HT1080NT lethal -29%.
Screening Cc1ccsc1CN(C(=O)c1oc2ccc(F)cc2c1C)C1CCS(=O)(=O)C1 (stereo not given) returned TDP1 cell noCPT 7.3µM* and DT40 TDP1 CPT 12µM*.
CCN(CC)CCNC(=O)c1ccc(NC(=O)c2cccc(S(=O)(=O)N3c4ccccc4CC3C)c2)cc1 (stereo not given) was read as TDP1 cell noCPT -17%, IL-1B inflam inh -3, DT40 TDP1 CPT inconclusive, ELG1 DNA repair 1%, HT1080 IDH1KD tx inconclusive and HT1080NT lethal inconclusive.
For COC(=O)c1ccc2nc(Nc3nc4ccc(F)cc4s3)sc2c1 the results were TDP1 cell noCPT inconclusive, IL-1B inflam inh 20, DT40 TDP1 CPT -21%, ELG1 DNA repair inconclusive, HT1080 IDH1KD tx inconclusive and HT1080NT lethal inconclusive.
CCCc1cc(=O)n2[nH]c(NC(=O)c3ccc(C(C)(C)C)cc3)nc2n1 was read as TDP1 cell noCPT -4% and DT40 TDP1 CPT -4%.
For CCOCCCn1c(C)nc2c(c1=O)c1nc3ccccc3nc1n2CCC1=CCCCC1 the results were TDP1 cell noCPT inconclusive, IL-1B inflam inh -73*, DT40 TDP1 CPT inconclusive, ELG1 DNA repair inconclusive, HT1080 IDH1KD tx inconclusive and HT1080NT lethal inconclusive.
`COc1cc([N+](=O)[O-])ccc1NC(=O)CSc1nncn1-c1cccnc1` gave TDP1 cell noCPT 0.52µM*, IL-1B inflam inh 10, DT40 TDP1 CPT inconclusive, ELG1 DNA repair inconclusive, HT1080 IDH1KD tx -2% and HT1080NT lethal 0%.
Screening CC(C)CN1CCNC(=O)C1CC(=O)NCCCN1CCCc2ccccc21 (stereo not given) returned TDP1 cell noCPT -7%, IL-1B inflam inh 14, DT40 TDP1 CPT -2%, ELG1 DNA repair -2%, HT1080 IDH1KD tx 1% and HT1080NT lethal 0%.
`COc1ccc(NC(=O)c2cc(C3CCCCN3S(=O)(=O)c3c(C)noc3C)on2)c(C)c1` (stereo not given) gave TDP1 cell noCPT inconclusive, IL-1B inflam inh 0, DT40 TDP1 CPT inconclusive, HT1080 IDH1KD tx 4% and HT1080NT lethal 2%.
COc1ccc(-c2csc(C(C)(NC(C)=O)c3ccc(OC)cc3)n2)cc1 (stereo not given) was read as TDP1 cell noCPT inconclusive, IL-1B inflam inh 3, DT40 TDP1 CPT 16µM*, HT1080 IDH1KD tx 15% and HT1080NT lethal 17%.
`COc1cc(C(=O)O/N=C(\N)Cc2ccc([N+](=O)[O-])cc2)cc(OC)c1OC` gave TDP1 cell noCPT 15µM*, IL-1B inflam inh -3, DT40 TDP1 CPT 3.7µM*, ELG1 DNA repair inconclusive, HT1080 IDH1KD tx inconclusive and HT1080NT lethal inconclusive.
CCCCn1nnnc1C(c1cc2ccccc2o1)N1CCOCC1 (stereo not given) was read as TDP1 cell noCPT -21%, IL-1B inflam inh -7, DT40 TDP1 CPT 2%, HT1080 IDH1KD tx 0% and HT1080NT lethal 4%.

Screening data from PubChem BioAssay.
